# Data taken from PubChem BioAssay (NCI).
# Compounds without any hit were thinned out: in the full panel of roughly 79,000, 15% have a hit. Unmarked numbers belong to inactive results. The source made the active and inactive calls. Cut-off read from the data, not from the text of the source: active = growth inhibition above about 70%; inactive = the rest.
# Tests used:
# [1] = NCI Yeast Anticancer Drug Screen. Data for the rad50 strain (AID 155);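 note: 0% = growth of vehicle-only cultures of the same strain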; details: S. cerevisiae rad50 strain growth inhibition; at 50.0 µM; active compounds read high
# Method in brief: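 A DNA repair-deficient yeast mutant serves as the test organism; compound-induced growth inhibition is calculated against vehicle-treated cells.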
# [2] = NCI Yeast Anticancer Drug Screen. Data for the mec2-1 strain (AID 157); details: S. cerevisiae mec2-1 strain, at 50.0 µM, active compounds read high
# Method in brief: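 Yeast mec2-1 mutant treated with compound. Readout: growth inhibition vs vehicle controls.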
# [3] = NCI Yeast Anticancer Drug Screen. Data for the sgs1 mgt1 strain (AID 161);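 note: 0% = growth of cultures given vehicle only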; details: S. cerevisiae sgs1 mgt1 strain, at 50.0 µM, active compounds read high
# Method in brief: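 Test agents were incubated with a DNA-repair-mutant yeast strain. Growth was then read and compared against vehicle-treated controls.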
# [4] = NCI Yeast Anticancer Drug Screen. Data for the cln2 rad14 strain (AID 165);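 note: 0% = growth equal to vehicle treated cultures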; details: S. cerevisiae cln2 rad14 strain, at 50.0 µM, active compounds read high
# Method in brief: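 cln2 rad14 yeast strain; compound exposure; growth inhibition read vs vehicle controls.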
# [5] = NCI Yeast Anticancer Drug Screen. Data for the bub3 strain (AID 167); details: S. cerevisiae bub3 mutant strain, at 50.0 µM, active compounds read high
# Method in brief: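 Inhibition values come from growth of compound-treated mutant yeast normalised to vehicle-treated controls.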
# [6] = NCI Yeast Anticancer Drug Screen. Data for the mlh1 rad18 strain (AID 175); details: S. cerevisiae mlh1 rad18 strain growth inhibition; at 50.0 µM; active compounds read high
# Method in brief: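 Yeast w/ defined DNA-repair lesions; compound exposure; growth vs vehicle controls → % inhibition.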
Structure (SMILES),growth inhibition [1],growth inhibition [2],growth inhibition [3],growth inhibition [4],growth inhibition [5],growth inhibition [6]
CCCCCOP(=O)(OCCCCC)C(c1ccccc1)c1ccccc1,1%,-44.9%,-4.15%,-33.4%,9.5%,-11.9%
CCCCCCCCCCCCCCO,21.9%,-22.8%,-19.7%,-54.8%,1.3%,16.9%
CC(=O)Nc1cc2c3c(c1)CCCN3CCC2,-24.4%,-14.8%,-38.2%,25.9%,27.6%,-3.6%
COc1ccc(N=Cc2ccc(N(CCC#N)S(=O)(=O)c3ccccc3)cc2C)cc1,-9.4%,-10.8%,5.5%,13.4%,-16.8%,-10%
CN(C)CCNC(=O)c1cccc(N(C)C(=O)c2ccccc2)c1[N+](=O)[O-],6.65%,-9.45%,6.5%,17.6%,7.05%,3.15%
CN1N(c2ccccc2)C(=O)C2=NC=C(C(=O)c3ccccc3)C(=N)C21C (configuration not stated),6.2%,-1.6%,22.1%,19.9%,7.7%,16.8%
COC(=O)C1=C(O)C(C(=O)OC)[C@@]2(O)[C@@H](C(=O)OC)[C@H](C)C[C@@H]1[C@@H]2C(=O)OC (some centres not stated),41.6%,15.4%,47%,-1.05%,23.1%,38.5%
CCc1cc2c(c3c1CCCC3)CC1(Cc3ccc(C(=O)OC)cc3C1)C2 (configuration not stated),3.65%,-11.7%,-16.4%,10.3%,3.15%,-12.4%
N=c1ccn(CC(O)COc2ccccc2)cc1 (configuration not stated),-11.8%,-13.8%,-5.95%,10.6%,2.75%,9.55%
c1ccc2c(c1)N=C(c1ccc3ccccc3c1)CC(c1cccc3ccccc13)S2 (configuration not stated),13.2%,5.25%,-33.1%,33.1%,19.3%,-3.15%
CC(=O)Nc1c(C(N)=O)cnn1-c1ccccc1,17.9%,26.6%,17.7%,-0.2%,24.5%,36.9%
CC(=N\N=C(N)N)/C(N=Nc1ccc(S(N)(=O)=O)cc1)=N\N=C(N)N,-0.75%,5.55%,19.4%,-45.6%,-0.55%,21.3%
CCN(CC)CCOc1cccc(O)c1,-5.95%,-16.1%,-12.1%,-50.5%,-8.3%,-2.9%
NC1(c2ccccc2)CON=C(c2ccccc2)C1 (configuration not stated),17.2%,5.85%,-5.8%,-15.8%,1.4%,16.9%
COc1ccc([N+](=O)[O-])cc1NC(=O)N/N=C(\C)C(C)(C)C,5.2%,18.2%,8.8%,-9.35%,3.4%,6.3%
NC(=S)NNc1ccccc1,0.2%,-5.8%,-0.05%,-6.7%,-2.6%,-5.3%
Cc1cc(C)c(C)c(CN)c1C,-20%,-5.85%,-9.35%,7.8%,13.7%,-3%
OCC(O)COc1cccc2cccnc12 (configuration not stated),4.75%,-15%,0.4%,-26.1%,11.2%,8.3%
CC(=O)OCC1OC(c2ccccc2)C/C(=N/O)C1OC(C)=O (configuration not stated),90.8% (active),98.5% (active),97.8% (active),96.8% (active),87.8% (active),97.7% (active)
NCC1OCOC2C(C(=O)O)OCOC12 (configuration not stated),10.6%,2.6%,14.3%,-16%,3.8%,-3.7%
CCOC(=O)C1Cc2ccccc2OC1=O (configuration not stated),-9.4%,-15.2%,20.4%,12.8%,9.55%,3.85%

Structure (SMILES),growth inhibition [1],growth inhibition [2],growth inhibition [3],growth inhibition [4],growth inhibition [5],growth inhibition [6]
Nc1nc(Cl)c2ncn(C3OC(CO)C(O)C3O)c2n1 (configuration not stated),-8.1%,-3.65%,-1.9%,-34.5%,-5.2%,1.4%
CCOC(=O)CNC(=O)C(Cc1ccccc1)NC(=O)CNC(=O)OCc1ccccc1 (configuration not stated),22.4%,8.6%,15.5%,20.4%,0.75%,20.8%
Cc1ccc2nnc(NS(=O)(=O)c3cc(C)c(Cl)cc3S)n2n1,-30.3%,-7.75%,-24.9%,-16.9%,-0.9%,-25.4%
CC(C)CSc1nc2ccc(N=Cc3ccccc3O)cc2s1,-29.4%,-5.5%,-11.3%,-13%,8.75%,-17.3%
CSc1nccc(=O)n1C,9.6%,-14.8%,-9.8%,-52.6%,-21.6%,-2.15%
COC1/C=C\OC2(C)Oc3c(C)c(O)c4c(O)c(c5c(c4c3C2=O)NC2(CCN(C)CC2)N=5)=NC(=O)/C(C)=C\C=C\C(C)C(O)C(C)C(O)C(C)C(OC(C)=O)C1C (configuration not stated),2.85%,3%,-1%,10.3%,7%,3.25%
O=C(O)c1ccc(C2C3C=CC(C3)C2[N+](=O)[O-])cc1 (configuration not stated),6.15%,-18.8%,-20.2%,5.85%,-12.5%,-35.5%
O=C1NCC(c2ccccc2)(c2ccccc2)O1,26.9%,11.3%,10.3%,11.8%,4.45%,19.4%
Clc1ccc2nc(/C=C/c3ccccc3)ccc2c1,-10.7%,-4.2%,-9.4%,3.35%,6.9%,-15.7%
CCOC(=O)c1cccc(OCC)c1,6.95%,18.1%,-7.65%,-43%,3.5%,6.7%
O=C1C2(CCCC13OC3c1ccccc1)OC2c1ccccc1 (configuration not stated),-20.9%,-11.1%,-5.15%,-14.4%,23.3%,-3.6%
CC(=O)Nc1ccc(F)cc1,-38.3%,-25.7%,-5.3%,4%,-19.5%,-13.1%
COC(=O)c1c(-c2ccccc2)cc2c3cc(-c4ccccc4)c(C(=O)OC)n3c3ccccc3n12,-2.35%,-4.55%,-31.5%,-23.9%,-1.95%,-10.6%
CC(C)(C)c1cc(-c2c3nc(c(-c4cc(C(C)(C)C)cc(C(C)(C)C)c4)c4ccc([nH]4)c(-c4cc(C(C)(C)C)cc(C(C)(C)C)c4)c4nc(c(-c5cc(C(C)(C)C)cc(C(C)(C)C)c5)c5ccc2[nH]5)C=C4)C=C3)cc(C(C)(C)C)c1,19.8%,15.4%,24.2%,23.3%,2.6%,31.2%
COC(=O)c1cc(C(=O)O)c(=O)n2ccccc12,23%,50%,32.1%,53.2%,35.2%,41.5%
C/C(=C\c1ccc(OCCN2CCOCC2)cc1)c1ccc2c(c1)C(C)(C)CCC2(C)C,-3.2%,-11.9%,16.1%,-4.95%,-20.6%,-25.9%
CN(C)CC(C)(C)C(=O)c1ccc(F)cc1,5.35%,5.8%,-0.1%,3.55%,1.7%,12.3%
CSCCCO,-12.8%,-20.6%,10.5%,-39.1%,-2.45%,-7.4%
CCS(=O)(=O)/C=C(\C(=O)c1ccccc1)c1ccccc1,83.1% (active),93.5% (active),94% (active),47.2%,89.8% (active),93.3% (active)
COC(=O)C12OCC34C(CC5C(C)CC(=O)C(O)C5(C)C3C(O)C1O)OC(=O)C(OC(C)=O)C24 (configuration not stated),31.2%,44.4%,11.6%,36%,24.2%,31.6%
COc1ccc2c(c1)Sc1c(Cl)c3c(c(Cl)c1=N2)Sc1cc(OC)ccc1N=3,19.5%,-4.75%,0.7%,21.7%,-2.2%,13.9%
